Among the data in ChEMBL document CHEMBL3988442, “University of Dundee, Small-Polar-MMV Screening Library” (2021) are Percent Effect values, retold here.

For part of these data: Potency and affinity values are given separately.

Parameters in all cases: scale not given: direction of the effect not stated beside the values
Assay [1] deals with Protein translocase subunit SecA (Escherichia coli (strain K12)) (UniProt P10408). Put plainly: Assay to Identify E. coli SecA ATPase Inhibitors. The format is functional. To be noted: 30 µM.
For assay [2], the target named is T1, Ubiquitin-activating enzyme e1, putative (Leishmania donovani (strain BPK282A1)) (UniProt E9BSI1).
T1 sequence (whole entry): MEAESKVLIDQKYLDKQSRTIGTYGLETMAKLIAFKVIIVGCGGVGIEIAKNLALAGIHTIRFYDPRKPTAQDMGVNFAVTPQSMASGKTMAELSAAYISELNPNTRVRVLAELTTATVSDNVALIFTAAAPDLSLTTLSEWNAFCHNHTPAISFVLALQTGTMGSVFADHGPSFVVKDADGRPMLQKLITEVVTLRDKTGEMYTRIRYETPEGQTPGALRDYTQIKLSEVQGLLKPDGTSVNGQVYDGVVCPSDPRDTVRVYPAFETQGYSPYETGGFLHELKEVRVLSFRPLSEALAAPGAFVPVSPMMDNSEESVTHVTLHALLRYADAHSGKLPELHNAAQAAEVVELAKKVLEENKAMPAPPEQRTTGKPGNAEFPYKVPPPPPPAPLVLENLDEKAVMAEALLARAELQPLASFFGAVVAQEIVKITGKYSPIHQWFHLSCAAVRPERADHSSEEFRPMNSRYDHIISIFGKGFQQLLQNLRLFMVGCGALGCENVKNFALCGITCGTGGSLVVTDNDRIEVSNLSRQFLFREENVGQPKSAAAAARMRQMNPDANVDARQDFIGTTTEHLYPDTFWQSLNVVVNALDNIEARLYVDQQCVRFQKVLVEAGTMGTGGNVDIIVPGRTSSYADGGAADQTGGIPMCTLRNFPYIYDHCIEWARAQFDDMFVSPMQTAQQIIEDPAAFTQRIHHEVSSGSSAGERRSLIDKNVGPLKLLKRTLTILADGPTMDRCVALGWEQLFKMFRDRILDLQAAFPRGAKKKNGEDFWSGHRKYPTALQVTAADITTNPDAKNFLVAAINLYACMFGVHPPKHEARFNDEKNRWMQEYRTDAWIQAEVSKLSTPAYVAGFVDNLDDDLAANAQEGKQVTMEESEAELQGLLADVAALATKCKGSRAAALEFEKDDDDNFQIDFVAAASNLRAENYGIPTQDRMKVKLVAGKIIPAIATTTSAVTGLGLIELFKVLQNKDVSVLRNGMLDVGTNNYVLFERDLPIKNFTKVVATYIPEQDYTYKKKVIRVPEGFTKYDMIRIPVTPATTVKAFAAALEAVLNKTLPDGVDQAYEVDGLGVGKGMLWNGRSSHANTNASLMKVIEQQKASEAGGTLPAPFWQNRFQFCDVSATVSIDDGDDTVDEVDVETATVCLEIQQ
The assay can be described thus: Leishmania donovani Ubiquitin Activating Enzyme (LdE1). The format is functional. To be noted: 30 µM.

Assay [3] has as its target AMP-activated protein kinase, AMPK (Homo sapiens) (UniProt P54646+O43741+P54619+Q9UGJ0+Q9Y478+Q13131+Q9UGI9). Put plainly: AMP-dependent Kinase enzyme assay. An in vitro enzyme assay that detects ADP turnover that is directly proportional to AMPK activity. This uses naive AMPK that is activated during the assay with MK-8722. The format is functional. The note with it: 30 µM.

In assay [4] the target is Sialic acid-binding Ig-like lectin 9 (Homo sapiens) (UniProt Q9Y336). The assay can be described thus: Hs-Siglec9 ALPHAscreen SOP 20170721. The note with it: 10 µM.
The test system of a further assay is Trypanosoma cruzi. The assay can be described thus: Trypanosoma cruzi phosphomannomutase and mannose-1-phosphate guanylyltransferase assay. The format is functional. To be noted: 10 µM.
The target of assay [5] is T2, Arginase-2, mitochondrial (Homo sapiens) (UniProt P78540).
T2 sequence (whole entry): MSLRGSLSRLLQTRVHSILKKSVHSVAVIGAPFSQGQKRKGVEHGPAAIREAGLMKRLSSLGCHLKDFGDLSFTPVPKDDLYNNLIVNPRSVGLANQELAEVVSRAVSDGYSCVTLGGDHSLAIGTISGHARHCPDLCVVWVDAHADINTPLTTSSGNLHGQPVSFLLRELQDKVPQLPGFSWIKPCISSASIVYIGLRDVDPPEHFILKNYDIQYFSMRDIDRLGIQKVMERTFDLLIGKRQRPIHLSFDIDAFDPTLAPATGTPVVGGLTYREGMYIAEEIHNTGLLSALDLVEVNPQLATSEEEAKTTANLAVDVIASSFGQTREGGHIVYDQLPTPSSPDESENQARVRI
Put plainly: in vitro enzyme assay to detect the production of urea directly proportional to the activity of Arginase II. Further: in the data most compounds retested in dose-response had high values. To be noted: 33.3 µM. The format is functional.

Assay [6] addresses T3, Proteasome subunit beta (Trypanosoma cruzi) (UniProt O96673).
T3 sequence (whole entry): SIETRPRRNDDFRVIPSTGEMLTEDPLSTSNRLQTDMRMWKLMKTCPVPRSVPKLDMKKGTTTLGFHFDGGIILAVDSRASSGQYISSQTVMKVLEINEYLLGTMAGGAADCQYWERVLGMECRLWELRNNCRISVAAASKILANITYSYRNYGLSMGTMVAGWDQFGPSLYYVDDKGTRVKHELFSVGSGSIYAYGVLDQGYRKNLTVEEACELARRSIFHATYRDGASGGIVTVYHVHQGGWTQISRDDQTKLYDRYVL
Put plainly: Trypanosoma cruzi proteasome chymotrypsin-like activity (TcProtChymo) assay. Further: in the data most compounds retested in dose-response had high values. The format is functional. The note with it: 9.37 µM.

A further assay is filed under the species Homo sapiens. Put plainly: To identify inhibition of the IFN signalling (Jak-Stat) pathway via expression of an eGFP reporter gene under the control of an IFN-stimulated response element (ISRE) containing MxA promoter. The format is functional. To be noted: 30 µM.
The target in assay [7] is T4, Tyrosyl-tRNA synthetase, putative (Trypanosoma cruzi (strain CL Brener)) (UniProt Q4DSP6).
T4 sequence (whole entry): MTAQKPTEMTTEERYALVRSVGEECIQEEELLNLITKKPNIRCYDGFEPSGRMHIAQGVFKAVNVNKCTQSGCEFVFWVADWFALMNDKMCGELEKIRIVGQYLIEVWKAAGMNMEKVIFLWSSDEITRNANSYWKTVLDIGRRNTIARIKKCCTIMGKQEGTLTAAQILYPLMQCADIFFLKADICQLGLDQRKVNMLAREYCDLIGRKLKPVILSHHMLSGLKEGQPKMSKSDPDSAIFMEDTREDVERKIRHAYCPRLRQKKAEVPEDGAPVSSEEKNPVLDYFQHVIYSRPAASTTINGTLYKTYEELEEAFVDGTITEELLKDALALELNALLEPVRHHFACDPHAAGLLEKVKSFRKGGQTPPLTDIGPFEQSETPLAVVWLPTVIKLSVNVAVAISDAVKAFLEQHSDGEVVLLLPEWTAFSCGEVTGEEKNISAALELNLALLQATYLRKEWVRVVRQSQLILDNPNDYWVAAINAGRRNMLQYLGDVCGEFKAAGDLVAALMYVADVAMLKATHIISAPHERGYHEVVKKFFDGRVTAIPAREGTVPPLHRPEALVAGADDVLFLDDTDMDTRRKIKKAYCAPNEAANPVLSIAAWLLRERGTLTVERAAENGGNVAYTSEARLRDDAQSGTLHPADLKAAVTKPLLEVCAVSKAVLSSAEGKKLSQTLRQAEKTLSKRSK
Put plainly: Trypanosoma cruzi tyrosyl tRNA synthetase (TcYRS) _High Tyrosine SOP. Further: in the data most compounds retested in dose-response had high values. The format is functional. To be noted: 30 µM.

The target of assay [8] is T4, Tyrosyl-tRNA synthetase, putative (Trypanosoma cruzi (strain CL Brener)). Put plainly: Trypanosoma cruzi tyrosyl tRNA synthetase (TcYRS) SOP. To be noted: 30 µM. The format is functional.
Assay [9] deals with Chromo domain-containing protein 1 (Saccharomyces cerevisiae (strain ATCC 204508 / S288c) (Baker's yeast)) (UniProt P32657). Put plainly: ScCHD-1 Enzyme Inhibition Assay. Further: in the data most compounds retested in dose-response had high values. The format is functional. The note with it: 30 µM.
Chromo domain-containing protein 1 (Saccharomyces cerevisiae (strain ATCC 204508 / S288c) (Baker's yeast)), sequence (P32657 whole entry, the tested form may be a part): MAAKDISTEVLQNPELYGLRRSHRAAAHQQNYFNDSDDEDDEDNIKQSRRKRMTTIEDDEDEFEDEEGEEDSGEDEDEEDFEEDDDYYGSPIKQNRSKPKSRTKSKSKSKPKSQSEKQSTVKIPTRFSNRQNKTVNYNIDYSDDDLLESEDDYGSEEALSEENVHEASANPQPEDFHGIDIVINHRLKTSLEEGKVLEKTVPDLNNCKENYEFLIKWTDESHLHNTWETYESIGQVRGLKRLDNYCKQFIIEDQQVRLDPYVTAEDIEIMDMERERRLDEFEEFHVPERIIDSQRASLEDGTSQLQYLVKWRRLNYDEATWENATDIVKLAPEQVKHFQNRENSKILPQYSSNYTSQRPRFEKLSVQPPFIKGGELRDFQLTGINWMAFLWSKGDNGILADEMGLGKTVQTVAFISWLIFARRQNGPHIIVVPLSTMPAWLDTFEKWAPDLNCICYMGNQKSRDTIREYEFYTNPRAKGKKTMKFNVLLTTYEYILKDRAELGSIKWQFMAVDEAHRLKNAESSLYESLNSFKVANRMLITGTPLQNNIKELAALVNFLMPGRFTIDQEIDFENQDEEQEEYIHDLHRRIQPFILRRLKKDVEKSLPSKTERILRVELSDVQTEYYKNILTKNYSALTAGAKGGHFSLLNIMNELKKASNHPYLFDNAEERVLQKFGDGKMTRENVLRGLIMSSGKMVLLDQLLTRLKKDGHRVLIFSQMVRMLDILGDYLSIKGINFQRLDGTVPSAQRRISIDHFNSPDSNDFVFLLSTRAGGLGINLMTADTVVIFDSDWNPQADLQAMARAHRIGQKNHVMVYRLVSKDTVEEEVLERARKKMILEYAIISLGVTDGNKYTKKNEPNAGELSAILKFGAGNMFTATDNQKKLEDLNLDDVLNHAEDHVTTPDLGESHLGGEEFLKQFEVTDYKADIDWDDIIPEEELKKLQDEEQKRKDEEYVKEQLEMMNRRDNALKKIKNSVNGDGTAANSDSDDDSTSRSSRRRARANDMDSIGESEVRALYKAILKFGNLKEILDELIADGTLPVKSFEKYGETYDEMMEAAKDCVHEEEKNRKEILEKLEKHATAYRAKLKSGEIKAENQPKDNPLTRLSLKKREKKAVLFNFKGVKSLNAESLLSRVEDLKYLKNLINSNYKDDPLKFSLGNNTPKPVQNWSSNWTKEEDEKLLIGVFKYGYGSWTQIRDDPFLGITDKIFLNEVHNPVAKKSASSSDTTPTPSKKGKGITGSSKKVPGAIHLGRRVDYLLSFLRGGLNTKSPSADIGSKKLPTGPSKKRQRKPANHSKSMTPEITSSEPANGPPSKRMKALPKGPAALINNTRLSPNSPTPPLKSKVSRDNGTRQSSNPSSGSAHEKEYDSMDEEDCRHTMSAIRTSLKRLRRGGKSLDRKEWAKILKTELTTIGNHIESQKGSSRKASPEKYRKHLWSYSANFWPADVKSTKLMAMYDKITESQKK

Sialic acid-binding Ig-like lectin 9 (Homo sapiens), sequence (Q9Y336 whole entry): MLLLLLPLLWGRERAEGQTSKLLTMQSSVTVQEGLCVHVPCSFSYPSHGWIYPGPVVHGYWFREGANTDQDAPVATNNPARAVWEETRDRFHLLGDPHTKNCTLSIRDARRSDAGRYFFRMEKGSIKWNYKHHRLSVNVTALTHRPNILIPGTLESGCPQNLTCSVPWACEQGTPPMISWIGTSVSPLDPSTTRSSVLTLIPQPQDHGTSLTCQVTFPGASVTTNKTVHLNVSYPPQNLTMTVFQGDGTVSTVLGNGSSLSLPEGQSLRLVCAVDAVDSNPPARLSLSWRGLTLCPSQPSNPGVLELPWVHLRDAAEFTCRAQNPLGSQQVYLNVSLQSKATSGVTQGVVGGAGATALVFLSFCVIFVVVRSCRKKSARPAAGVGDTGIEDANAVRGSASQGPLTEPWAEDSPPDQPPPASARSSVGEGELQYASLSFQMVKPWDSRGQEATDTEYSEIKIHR
Protein translocase subunit SecA (Escherichia coli (strain K12)), sequence (P10408 whole entry): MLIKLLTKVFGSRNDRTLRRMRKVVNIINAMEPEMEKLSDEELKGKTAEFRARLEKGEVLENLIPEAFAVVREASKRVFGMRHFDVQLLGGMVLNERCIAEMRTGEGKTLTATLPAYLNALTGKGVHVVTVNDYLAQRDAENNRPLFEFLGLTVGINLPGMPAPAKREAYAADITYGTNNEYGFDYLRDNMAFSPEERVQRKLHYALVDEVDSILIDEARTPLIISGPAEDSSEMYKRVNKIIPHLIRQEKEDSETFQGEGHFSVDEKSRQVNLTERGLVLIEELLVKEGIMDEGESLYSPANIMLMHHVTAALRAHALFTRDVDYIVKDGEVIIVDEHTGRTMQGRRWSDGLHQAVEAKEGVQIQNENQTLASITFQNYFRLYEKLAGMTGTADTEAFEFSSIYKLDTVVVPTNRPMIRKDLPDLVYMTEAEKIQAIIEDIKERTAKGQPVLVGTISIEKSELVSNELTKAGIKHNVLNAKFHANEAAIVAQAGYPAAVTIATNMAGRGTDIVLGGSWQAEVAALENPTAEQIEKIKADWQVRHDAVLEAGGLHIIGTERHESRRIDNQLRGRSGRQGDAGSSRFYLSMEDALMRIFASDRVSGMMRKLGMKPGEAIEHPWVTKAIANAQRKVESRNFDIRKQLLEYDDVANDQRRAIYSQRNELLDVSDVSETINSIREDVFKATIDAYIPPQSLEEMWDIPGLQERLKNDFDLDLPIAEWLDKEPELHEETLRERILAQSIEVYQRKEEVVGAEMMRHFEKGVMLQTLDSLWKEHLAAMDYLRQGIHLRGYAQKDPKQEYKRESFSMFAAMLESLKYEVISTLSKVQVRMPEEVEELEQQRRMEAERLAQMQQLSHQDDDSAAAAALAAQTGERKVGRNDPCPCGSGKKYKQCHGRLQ

Consider `CNc1cc2c(nn1)CCN(C(=O)C1CCCc3ccccc31)C2` (centres undefined), for which the Percent Effect is -1.49% in assay [1]; 7.59% in assay [2]; -8.51% in assay [3]; 1.73% in [4]; -4.44% in the assay on Trypanosoma cruzi; 4.18% in assay [5]. In addition, the Percent Effect is -2.38% in assay [6]; 8.64% in the assay filed under Homo sapiens; 5.42% in [7]; 3.8% in assay [8]; -3.47% in assay [9].
As for `COC(=O)c1sccc1S(=O)(=O)N1CCC(Oc2cccnn2)CC1`, the Percent Effect in assay [1] is -0.0971%; in assay [2], -5.48%; in [3], 16.5%; in assay [4], -5.94%; in the assay with Trypanosoma cruzi, -3.33%; in assay [5] it was 1.36%. Also, the Percent Effect in assay [6] was 9.58%; in the assay filed under Homo sapiens, 9.58%; in assay [7], -6.45%; in assay [8], 0%; in [9] it was -3.65%.
In the case of `Cc1nc(CCC(=O)NC2CCC2)cc(C2CCNCC2)n1`, the Percent Effect was -4.77% in [1]; 26.7% in [2]; -4.67% in [3]; -2.25% in assay [4]; 6.1% in the assay with Trypanosoma cruzi; -4.43% in assay [5]. Besides, the Percent Effect in [6] was 4.67%; in the assay listed under Homo sapiens, 3.41%; in assay [7], 4.25%; in assay [8], 19.2%; in [9], -7.72%.
Regarding `CC(NC(=O)CCCOc1ccccc1)c1nnc2n1CCCCC2` (centres undefined), the Percent Effect in assay [1] is -4.14%; in assay [2] it was 13.5%; in assay [3], -5.88%; in [4], -2.77%; with Trypanosoma cruzi it was 0.0943%; in assay [5], -5.21%. In addition, the Percent Effect in [6] was 11.3%; in the assay filed under Homo sapiens, 16.3%; in assay [7] it was 5.42%; in assay [8], 13.6%; in assay [9], -4.16%.
With `CC(C)Cc1noc(CN(C)C(=O)C2COc3ccccc3C2)n1` (centres undefined), the Percent Effect in [1] was -3.93%; in assay [2], 5.2%; in assay [3] it was -1.17%; in assay [4], 6.48%; in the assay on Trypanosoma cruzi, -0.0983%; in assay [5] it was -27.6%. The Percent Effect is 14.3% in assay [6]; -9.36% in the assay filed under Homo sapiens; -1.07% in [7]; 13.6% in assay [8]; 0.431% in assay [9].
In the case of `Cc1nn(C)c2c(NCCCn3cccn3)ncnc12`, the Percent Effect in assay [1] was -1.47%; in assay [2], 9.33%; in assay [3], 2.34%; in assay [4], -1.8%; in the assay with Trypanosoma cruzi, 3.34%; in assay [5], -3.35%. In addition, the Percent Effect was 21.6% in assay [6]; -12.4% in the assay filed under Homo sapiens; 2.12% in assay [7]; 15.4% in assay [8]; -7.78% in assay [9].
As to `Cc1nccnc1CN1CCC2(CCCN(C3CCOCC3)C2=O)C1` (centres undefined), the Percent Effect in assay [1] was -2.05%; in [2], -2.74%; in assay [3], -4.08%; in assay [4], 1.19%; in the assay on Trypanosoma cruzi, 2.98%; in assay [5], -2.79%. For the same compound, the Percent Effect worked out at 12.8% in assay [6]; 13.9% in the assay filed under Homo sapiens; 5.21% in assay [7]; 6.17% in [8]; 0.026% in assay [9].
In the case of `COc1ccc(C2=CCN(C(=O)C3CCCN(C(N)=O)C3)CC2)cc1` (centres undefined), the Percent Effect in [1] is -3.88%; in [2], 7.89%; in assay [3], 4.4%; in [4], -4.74%; with Trypanosoma cruzi it was 7.75%; in [5], -2.52%. The Percent Effect is 12.9% in assay [6]; 2.88% in the assay listed under Homo sapiens; 6.4% in assay [7]; 18.5% in assay [8]; -7.24% in [9].
Regarding `NC(=O)C1CCN(C(=O)c2cccc(CN3CCOCC3)c2)CC1`, the Percent Effect in assay [1] is -0.727%; in assay [2], 6.94%; in assay [3], 4.41%; in assay [4] it was 25.6%; in the assay with Trypanosoma cruzi it was 4.57%; in assay [5], 2.21%. In addition, the Percent Effect in [6] was 0.702%; in the assay filed under Homo sapiens, -3.07%; in assay [7] it was 1.05%; in assay [8], 0%; in assay [9] it was 79%.
